aSyn UTR act – Activators working through SNCA 5'UTR binding (MLPCN); alpha-synuclein 5'UTR reporter, activators screen; activity score, % (tested at 7.5 µM), hits read low; hit rate 7.1% among 300,000; in the data active = activity score below about -60%
Hits are given with their value. A selection follows.

`CNC(=O)c1ccc(NC(=O)/C=C/c2cccc(F)c2)cc1` gave aSyn UTR act -98.
Screening CCOc1cccc2sc(N(CCCN(C)C)C(=O)c3ccc(S(=O)(=O)N(CC)Cc4ccccc4)cc3)nc12 returned aSyn UTR act inactive.
COc1ccc(C2CC(c3ccc(C)o3)=NN2C(C)=O)cc1 (centres undefined) was read as aSyn UTR act -128.
For Clc1ccc(CONc2ncnc3nonc23)c(Cl)c1 the results were aSyn UTR act -124.1.
For O=S1(=O)CCN2C=C(Br)C=C(Br)C2=N1 the results were aSyn UTR act -71.9.
Cc1cc2oc(=O)cc(COC(=O)c3n[nH]c4ccccc34)c2cc1C was read as aSyn UTR act -133.6.
Screening CCOc1ccc(N(CC(=O)Nc2ccc(C)c(C)c2)S(C)(=O)=O)cc1 returned aSyn UTR act -171.
For O=C(CCN1C(=O)/C(=C/c2cccs2)SC1=S)N1CCCCC1 the results were aSyn UTR act -90.
Screening Clc1ccc(-c2nnc(-c3ccccc3Cl)o2)cc1 returned aSyn UTR act -82.
`Cc1cc(OCc2cccc(Cl)c2)c(C)cc1CN1CCOCC1` gave aSyn UTR act -65.
For COc1ccc(Nc2ncccc2C(=O)O)cc1 the results were aSyn UTR act -77.
COCCCN=C1NN=C(c2cc(C)n(Cc3ccco3)c2C)CS1 was read as aSyn UTR act inactive.
COc1cccc(/C=N/Nc2ncnc(Cl)c2N)c1O was read as aSyn UTR act inactive.
For CCOc1ccc2nc(NC(=O)c3cnccn3)sc2c1 the results were aSyn UTR act -127.
Screening O=C1C(Nc2ccc(O)cc2)=C/C(=N/S(=O)(=O)c2cccs2)c2ccccc21 returned aSyn UTR act inactive.
`COc1ccc2nc(NC(=O)CN3CCOCC3)sc2c1` gave aSyn UTR act -63.0.
CCOC(=O)/C=C(/C)N1N=C(c2ccc(OC)cc2)CC1c1cccc([N+](=O)[O-])c1 (centres undefined) was read as aSyn UTR act -166.
For COc1ccc(C(=O)C[n+]2cn(C(F)F)c3ccccc32)c(F)c1 the results were aSyn UTR act -117.
For COCCNC(=O)c1cc(-c2ccc(Cl)c(Cl)c2)on1 the results were aSyn UTR act -78.0.
Cc1cc(Nc2ccccc2)nc(-c2ccccc2O)n1 was read as aSyn UTR act -100.7.
For CC(=O)c1cccc2c(O)c(C3=Nc4ccccc4C3=O)[nH]c12 the results were aSyn UTR act -122.
For Cc1cc(COc2ccccc2)oc1C(=O)O the results were aSyn UTR act -108.
For CCc1nnc(NC(=O)c2ccc(-c3ccccc3Cl)o2)s1 the results were aSyn UTR act -160.5.
CCOC(=O)Nc1ccc2nc3n(c(=O)c2c1)CCCCC3 was read as aSyn UTR act -79.
Screening N/C(=N\OC(=O)Cc1cccc2ccccc12)c1ccccn1 returned aSyn UTR act -156.
Screening Cc1c(Cl)cccc1NC(=O)c1cc(-c2ccccc2O)n[nH]1 returned aSyn UTR act -206.2.
`[O-]/[N+](=C/c1ccc(F)cc1)c1ccc(Cl)cc1` gave aSyn UTR act -177.
`CCCCNC(=O)Cn1nc([N+](=O)[O-])c([N+](=O)[O-])c1C` gave aSyn UTR act -138.
O=C(Nc1ccccc1)Nc1ccc(-n2ccc(C(F)(F)F)n2)cc1 was read as aSyn UTR act -277.
For CCOc1cc(/C=C/c2nc3ccccc3c(=O)[nH]2)ccc1O the results were aSyn UTR act -133.
Screening COc1ccccc1CN1CC(C(=O)NCc2c(F)ccc(C)c2F)CCC1=O (centres undefined) returned aSyn UTR act -72.
For Cc1cc(C(=O)COC(=O)c2ccc([N+](=O)[O-])o2)c(C)n1CC1CCCO1 (centres undefined) the results were aSyn UTR act -128.
COc1c(C)cccc1C(=O)Nc1ccc(N2CCN(S(C)(=O)=O)CC2)cc1 was read as aSyn UTR act -145.6.
`Oc1ccc(Cl)cc1CNc1ccc(Br)cn1` gave aSyn UTR act -141.8.
C/C(=N/NC(=O)c1ccc(C)s1)c1cccnc1 was read as aSyn UTR act -70.4.
`Cc1nc(C#N)c(N/N=C/c2cccc(Cl)c2)o1` gave aSyn UTR act -126.
`CCCN1CCN(CCCNC(=O)c2ccc3nc(N4CCCCC4)sc3c2)CC1` gave aSyn UTR act -214.
Cc1ccc(C(=O)Nc2ccc3c(c2)OCO3)cc1NC(=O)c1ccco1 was read as aSyn UTR act -71.
For O=c1[nH]c2ccccc2c2nc3ccccn3c12 the results were aSyn UTR act -113.
c1ccc2sc(SCc3ccc(-c4nnco4)cc3)nc2c1 was read as aSyn UTR act -156.
Screening COc1cccc(C=O)c1OCCCOc1cccc2cccnc12 returned aSyn UTR act -128.6.
`CC(/C=C1\SC(=Nc2cccnc2)NC1=O)=C\c1ccccc1` gave aSyn UTR act -113.
For COc1ccc(C(=O)Nc2ccc(C(F)(F)F)n(C)c2=O)cc1 the results were aSyn UTR act -151.
c1ccc(CCn2cnc3ccccc32)cc1 was read as aSyn UTR act -91.
CCNc1nnc(CSc2nc3ccccc3s2)s1 was read as aSyn UTR act -70.8.
Screening Cc1ccc2c(c1)[nH]c1c(=O)n(Cc3ccco3)cnc12 returned aSyn UTR act -118.4.
CCc1nc(SCc2ccc(OCC(C)C)cc2)n[nH]1 was read as aSyn UTR act -102.1.
`Clc1ccc(COn2ccnc2)cc1Cl` gave aSyn UTR act -104.
For Cc1cc(C(=O)COC(=O)c2ccccc2O)c(C)n1Cc1cccs1 the results were aSyn UTR act inactive.
For Cc1cccc(OCc2n(CC(=O)OC3CC(C)CCC3C(C)C)c3ccccc3[n+]2C)c1 (centres undefined) the results were aSyn UTR act inactive.
For CCS(=O)(=O)N1Cc2ccccc2CC1C(=O)Nc1nc2ccccc2[nH]1 (centres undefined) the results were aSyn UTR act -101.
`Cc1ccc(-c2cc(N)n(-c3ccc(F)cc3)n2)cc1` gave aSyn UTR act -147.
For CC(C)(C)n1cnc2cc(NCc3cccs3)ccc21 the results were aSyn UTR act -102.
S=C(Nc1ccccc1)Nc1ccc2cn[nH]c2c1 was read as aSyn UTR act -75.
For O=C1CC(c2ccco2)CC(O)=C1C=Nc1cc(Cl)ccc1O (centres undefined) the results were aSyn UTR act -143.
c1ccc2c(c1)Cn1c-2nc2ccccc21 was read as aSyn UTR act -124.0.
Screening c1ccc(COc2ccc3nocc3c2)cc1 returned aSyn UTR act -104.
For c1ccc(CSc2ncn(-c3ccccc3)n2)cc1 the results were aSyn UTR act -138.0.
For Cc1ccc(-c2nnc3c(C(F)(F)F)nc4ccccc4n23)cc1 the results were aSyn UTR act inactive.
For Cc1noc(N)c1C(=O)Nc1ccc(C(C)(C)C)cc1 the results were aSyn UTR act -106.
O=C(O)CCCC(=O)Nc1ccc(OCc2nc3ccccc3s2)cc1 was read as aSyn UTR act -67.4.
For O=C(Nc1ccc(N2CCCCC2)cc1)c1ccc2c(c1)OCCO2 the results were aSyn UTR act -86.7.
Cc1cccn2c(=O)c3cc(C(=O)N4CCCCC4)sc3nc12 was read as aSyn UTR act -64.
For Oc1ccc(-c2nccc(-c3ccccn3)n2)cc1 the results were aSyn UTR act -188.
COc1ccc2oc(C(=O)NC3CCCCC3)c(C)c2c1 was read as aSyn UTR act -99.0.
`C#CCOCCOCCOCCNc1nc(N2CCN(C(=O)CCCCCCCCCCNC(=O)[C@H](CCCCN)n3cc(CCCC(=O)O)nn3)CC2)nc(N2CCN(C(=O)CCCCCCCCCCNC(=O)[C@H](CCCCN)n3cc(CCCC(=O)O)nn3)CC2)n1` gave aSyn UTR act -112.
For COc1ccc(-c2cn3c(C)c(C(=O)Nc4cccc(C)n4)sc3n2)cc1 the results were aSyn UTR act -97.1.
For CN(C)C(=O)CSc1nnc(C23CC4CC(CC(C4)C2)C3)o1 the results were aSyn UTR act -160.

High-throughput results (PubChem BioAssay)
